Most compounds without a hit are left out; they make up all but 18% or so of the library.
DT40 TDP1 no CPT – qHTS for Inhibitors of human tyrosyl-DNA phosphodiesterase 1 (TDP1): qHTS in cells in absence of CPT. DT40 Tdp1-/- hTDP1 cells, no CPT, ATP luminescence, 48 h. Potency, µM (doses to about 46.2 µM), without a hit: at the top dose activity change, negative = growth inhibition, usual class: inhibitors. 420,000 tested, 15% active. AID 686978, 2013; also: potency is read from the fitted curve at half-maximal effect; nearly all actives have a fitted effect of over 55% in size
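No-CPT arm: Tdp1-/-;hTDP1 DT40 cells (400/well) plus compounds, incubated ≥48 hr at 37 °C. Readout CellTiter-Glo luminescence.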
TDP1 block – qHTS Assay for Inhibitors of Tyrosyl-DNA Phosphodiesterase (TDP1); Tyrosyl-DNA phosphodiesterase 1 (Homo sapiens), Q9NUW8; recombinant TDP1, AlphaScreen DNA substrate cleavage; Potency, µM (doses to about 130 µM), inactives show at the top dose activity change, negative = inhibition, hits mostly inhibitors; 350,000 tested, 0.28% active; also: potency is read from the fitted curve at half-maximal effect; nearly all actives have a fitted effect of over 40% in size
Target sequence (Q9NUW8 whole entry, looked up): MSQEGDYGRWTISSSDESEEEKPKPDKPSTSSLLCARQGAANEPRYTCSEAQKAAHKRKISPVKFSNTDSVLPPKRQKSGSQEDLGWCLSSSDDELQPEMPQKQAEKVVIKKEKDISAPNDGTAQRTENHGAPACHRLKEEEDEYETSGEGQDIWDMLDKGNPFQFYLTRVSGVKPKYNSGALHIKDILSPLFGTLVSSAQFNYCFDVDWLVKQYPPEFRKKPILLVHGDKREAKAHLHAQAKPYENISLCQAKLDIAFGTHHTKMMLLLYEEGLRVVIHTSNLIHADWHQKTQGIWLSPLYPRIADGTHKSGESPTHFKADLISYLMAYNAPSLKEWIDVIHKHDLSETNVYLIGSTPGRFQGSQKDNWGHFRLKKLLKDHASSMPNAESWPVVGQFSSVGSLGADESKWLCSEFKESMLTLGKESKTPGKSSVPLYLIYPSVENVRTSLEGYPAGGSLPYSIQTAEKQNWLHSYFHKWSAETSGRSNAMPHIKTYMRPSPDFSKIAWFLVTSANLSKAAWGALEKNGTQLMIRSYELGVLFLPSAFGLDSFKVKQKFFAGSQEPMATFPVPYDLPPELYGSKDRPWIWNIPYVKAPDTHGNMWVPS
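Tdp1 1 nM final; 15 min RT w/ cpd; substrate 15 nM, 5 min; beads 10 ug/ml, 10 min; AlphaScreen read. Neg ctrl: no enzyme.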
DT40 TDP1 CPT – qHTS for Inhibitors of human tyrosyl-DNA phosphodiesterase 1 (TDP1): qHTS in cells in presence of CPT; Potency, µM (top dose mostly 46.2 µM), for inactives: at the highest dose activity change, negative = growth inhibition, actives largely listed as inhibitors; chicken DT40 Tdp1-/-;hTDP1 cells + 20 nM CPT, ATP luminescence, 48 h; AID 686979, 2013; 420,000 tested, 12% active; also: potency is read from the fitted curve at half-maximal effect; nearly all actives have a fitted effect of over 55% in size
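Chicken DT40 Tdp1-/- cells stably complemented with human TDP1 were seeded at 400 cells/well in medium containing 20 nM camptothecin, exposed to pin-transferred compounds, and grown at 37 °C for at least 48 hr. Viability was read as ATP luminescence.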
Six1-Eya2 blk – qHTS Assay for Inhibitors of the Six1/Eya2 Interaction; 360,000 tested, 0.56% active; AlphaScreen GST-Six1/His-Eya2 binding, biochemical; hits give low values; AID 651725, 2012; activity change, % (concentration not given with the values); Homeobox protein SIX1 (Homo sapiens) + Protein phosphatase EYA2 (Homo sapiens), …; in the data active = activity change below about -65%; inconclusive = mostly about -30% to -63%
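Six1/Eya2 binding was read as AlphaScreen signal after compounds were pinned into GST-Six1 plus His-tagged Eya2 (5X stock 250/500 nM) in pH 8.0 Tris/NaCl/TCEP buffer, beads added, then incubated 1 h, 37 C, dark.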
CtBP-E1A inh – qHTS Assay for Inhibitors of the CtBP/E1A Interaction; CtBP / adenovirus E1A interaction (AlphaScreen); AlphaScreen GST-E1A/His-CtBP binding, 1536-well; hits give low values; activity change, % (no concentration beside the values); 340,000 tested, 0.49% active; AID 651724, 2012; in the data active = activity change below about -65%; inconclusive = mostly about -30% to -63%
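Homogeneous bead-based format: GST-tagged E1A captured on glutathione donor beads, His-tagged CtBP on nickel acceptor beads; compounds precede bead addition by 2 h at 37 °C.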
IL1B secr inh – qHTS for Inhibitors of Inflammasome Signaling: IL-1-beta AlphaLISA Primary Screen. THP-1 LPS/ATP IL-1B secretion, AlphaLISA, 16 h; hits give low values. activity change, % at 57.5 µM. 360,000 tested, 4.7% active. AID 743279, 2014; in the data active = activity change below about -50%; inconclusive = mostly about -30% to -49%
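THP-1 cells pretreated 1 hr with compounds (up to 57.5 uM final), then stimulated with LPS (250 ng/mL final) plus ATP (1.25 mM final); secreted IL-1B measured by AlphaLISA after 16 hr, decreased signal indicating inhibition.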
* marks the source's active call; other numbers are inactive results; ? = inconclusive; · = not tested or not shown; [ ] = dose if it differs, or a comment. Unless noted, calls follow the shape of the dose curve; as a rule, active = well fitted curve in the direction sought with a large enough effect; inconclusive = small, poorly fitted or top-dose-only effect, or another doubt; inactive = no such curve, though single readings can be large; an effect the other way counts as inactive or inconclusive. % is scaled to controls: 0 for no effect and ±100 for the full control effect.

SMILES | DT40 TDP1 no CPT | TDP1 block | DT40 TDP1 CPT | Six1-Eya2 blk | CtBP-E1A inh | IL1B secr inh
Cc1ccccc1N1CCN(C(=O)c2ccc(Oc3ccc(C(F)(F)F)cn3)cc2)CC1 | 13µM* | 6% | 8.9µM* | -1 | 7 | -73*
C[C@@H]1CN([C@@H](C)CO)C(=O)CCCn2nncc2CO[C@H]1CN(C)Cc1ccccc1C(F)(F)F | ? | · | 18µM* | 7 | 4 | 12
CCOC(=O)c1c(-c2ccccc2)csc1NC(=O)c1nn(CC)cc1Br | ? | -2% | ? | 3 | 13 | -67*
CCN(CC)C(=O)Oc1ccc2c(=O)c(-c3ccc(OC)cc3)coc2c1 | 23µM* | 3% | ? | 4 | 5 | -60*
Cc1ccccc1OCC(=O)Nc1cc(C)c(O)c(-c2nc3ccccc3o2)c1 | ? | · | 10µM* | · | · | ·
CCOC(=O)C1(CCOc2ccccc2)CCN(Cc2nccn2CC)CC1 | ? | · | ? | -4 | -1 | -4
Cc1ccc(S(=O)(=O)N(C)C)cc1NC(=S)N(C)C1CCN(C)CC1 | 21% | · | 4% | 8 | 5 | 14
Cc1cc(C)nc(NC2=NCCN2C(=O)NC2CCCCC2)n1 | 16µM* | 5% | ? | 1 | -11 | 16
COc1ccc(CN(CC(=O)NC(C)C)C(=O)CCC(=O)Nc2nccs2)cc1 | 4% | · | 8% | 0 | -10 | -7
Cc1ccc2c(Cl)c(C(=O)NCC(c3ccco3)N3CCCC3)sc2c1 (stereo not given) | ? | 9% | 18µM* | 0 | · | -7
COc1ccc(OC)c(C2C(C(=O)Nc3nc4ccccc4s3)=C(C)NC3=C2C(=O)CCC3)c1 (stereo not given) | ? | 2% | -26% | 7 | -1 | 91
O=S(=O)(CCSc1ccccn1)c1nc2ccccc2s1 | 5.2µM* | -7% | 2.3µM* | 27 | 0 | -106*
Cc1cc(C)c2ccc(N)nc2c1O | 18µM* | 6% | 23µM* | ? | ? | 96
CC(=O)Nc1ccc(S(=O)(=O)NCCS(=O)(=O)N2CCN(c3ccccc3F)CC2)cc1 | 21µM* | 2% | 16µM* | 1 | 6 | 23
O=C(CCN1C(=O)/C(=C/c2ccccc2F)SC1=S)NCCCN1CCOCC1 | ? | 9% | ? | -4 | 12 | -97*
CCCNC(=O)C1CCN(S(=O)(=O)c2ccc(-c3nn[nH]n3)cc2)CC1 | 0.01µM* | 6% | 12µM* | 2 | -6 | 14
CC(C)CCN(C(=O)CNC(=O)c1ccco1)C(C(=O)NC1CCCCC1)c1ccco1 (stereo not given) | -29% | 1% | -12% | 2 | 0 | -14
CCOc1ccc(N(CC)C(=O)Cn2cnc3sc(C)c(S(=O)(=O)N4CCN(c5ncccn5)CC4)c3c2=O)cc1 | 9.2µM* | -2% | 13µM* | · | · | ·
Cc1cc2nc(-c3ccco3)c(Cc3cccc(Cl)c3)n2c(C)c1Br | ? | · | ? | ? | -4 | -13
CCC(C)c1ccc(NC(=S)NCCn2cc(Cl)cn2)cc1 (stereo not given) | 21µM* | 5% | ? | -5 | -1 | ?
Cc1ccc(CNC(=O)Cc2ccc(-c3ccccc3)cc2)cc1 | 0.58µM* | 3% | 1µM* | 8 | 2 | 74
CCOC(=O)c1c(NC(=O)CCN2CCOCC2)sc2c1CC(C)(C)OC2 | ? | 1% | 3% | 12 | -7 | 0
Cc1cccc(NC(=O)N2CCCC2C(=O)NCc2ccccc2)c1 (stereo not given) | ? | · | -1% | 7 | · | -20
COC(=O)c1c(C(=O)OC)c2ccccn2c1C(=O)c1ccc([N+](=O)[O-])cc1 | -23% | · | 0% | ? | -26 | 3
O=C1C(=O)c2ccc(-c3ccccc3)cc2-c2ccccc21 | 2.6µM* | 2%[56.1 µM] | 0.92µM* | ? | ? | -57*
SMILES | DT40 TDP1 no CPT | TDP1 block | DT40 TDP1 CPT | Six1-Eya2 blk | CtBP-E1A inh | IL1B secr inh
Cc1cccc(C)c1NC(=O)C(c1ccccc1)N1CCC(Cc2ccccc2)CC1 (stereo not given) | 9.2µM* | · | 9.2µM* | -7 | 2 | 28
COc1ccc(/C=C(\C#N)C(=O)NC(C)c2ccccc2)cc1O (stereo not given) | ? | 5% | -25% | 5 | -20 | -87*
O=C1CCc2ccccc2N1Cc1ccccc1 | -7% | · | 18% | 8 | 10 | 24
O=C(N=C1SC2CS(=O)(=O)CC2N1Cc1ccc(Cl)cc1)C1CCCO1 (stereo not given) | 13% | -2% | -2% | 1 | 3 | -7
Cc1csc(NC(=O)c2c(O)c3cccc4c3n(c2=O)CCC4)n1 | · | 4% | · | · | · | ·
COc1ccc(-c2cc(C(F)F)n3ncc(C(=O)N4CCCCC4)c3n2)cc1 | ? | 2% | ? | 17 | 12 | -28
Cc1cc(-n2c(SCC(=O)Nc3ccc(F)c(F)c3)nc3n[nH]c(C)c3c2=N)ccc1Cl | 1.5µM* | 0% | 2.6µM* | 17 | · | -6
Cc1c(C(=O)NCC2COc3ccccc3O2)oc2ccc(S(=O)(=O)N3CC(C)CC(C)C3)cc12 (stereo not given) | 13µM* | 3% | 18µM* | -1 | 7 | -15
COC(=O)c1ccc(/C=C2/SC(=S)N(CCC(=O)NCCCN3CCOCC3)C2=O)cc1 | ? | · | ? | -9 | 0 | -57*
NS(=O)(=O)c1cccc(NS(=O)(=O)c2ccc3ccccc3c2)c1 | -11% | · | -7% | -1 | · | 29
Cc1ccc2ccc3cc(C(=O)N4CCN(c5ccccc5)CC4)nc3c2[nH]1 | 18µM* | 8% | ? | · | · | ·
O=C(c1ccccc1)c1ccc(Cn2cc(-c3ccccc3)nn2)cc1 | 7.3µM* | · | 7.3µM* | 2 | 11 | 55
COc1ccc(NC(=O)CN2C(=O)S/C(=C/c3cccn3-c3ccc(C(=O)O)cc3)C2=O)cc1 | · | 20µM* | · | · | · | ·
COC(=O)c1ccccc1NC(=O)CSc1nc(Nc2ccccc2)nc(N2CCOCC2)n1 | ? | 6% | ? | -14 | -12 | 0
O=C(c1ccccc1)N1CCN(S(=O)(=O)c2cccc(NS(=O)(=O)c3ccccc3)c2)CC1 | -18% | 3% | 9% | 1 | -1 | 7
Cc1cccc(OCC(=O)Nc2cc(C)c(O)c(-c3nc4ccccc4o3)c2)c1 | ? | · | 11µM* | · | · | ·

High-throughput results: PubChem BioAssay, National Center for Advancing Translational Sciences (NCATS)
